Experimental data from PubChem BioAssay AID602449 (Sanford-Burnham Center for Chemical Genomics, 2012).
In all, about 360,000 compounds went through this assay and about 5,000 (1.4%) were called active.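 How the source made its calls: active means inhibition of 50% or more, scaled per plate between neutral and stimulator controls; inactive means the rest.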 The entries come from a sample that favours actives as a whole.

Experiment: mitochondrial permeability transition pore inhibitors, primary screen, biochemical, isolated mouse mitochondria, absorbance (AID 602449);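 further: 0% = DMSO wells given calcium and 100% = 1 mM EGTA wells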
Conditions: Ca2+ swelling absorbance, 30 min, at 10 µM, active compounds read high

inhibition, inactive:
Cc1ccc(C)c(NC(=O)COC(=O)Cn2c(C)csc2=O)c1 -0.7%
CCCc1cc(=O)n2[nH]c(C)c(-c3ccc(Cl)cc3)c2n1 1.2%
Nn1cnnc1N/N=C/c1cc([N+](=O)[O-])c(Cl)cc1Cl 0.6%
CCCC1CC(C)(C(=O)Cn2[nH]c(=O)ccc2=O)OC1=O (stereo unspecified) -1.2%
CCN(CC(=O)Nc1ccccc1OC)C(=O)CC1CC2CCC1C2 (stereo unspecified) 0.6%
CCNC(=O)c1sccc1-n1cccc1 -0.7%
CN(C)C(CNC(=O)c1cc2ccccc2o1)c1ccccc1 (stereo unspecified) 0.1%
CC1CN(C(=S)Nc2ccc(S(N)(=O)=O)cc2)CC(C)O1 (stereo unspecified) -0.5%
CC[C@H]1OC(=O)[C@H](C)[C@@H](O[C@H]2C[C@@](C)(OC)[C@@H](O)[C@H](C)O2)[C@H](C)[C@@H](O[C@@H]2O[C@H](C)C[C@H](N(C)C)[C@H]2O)[C@](C)(O)C[C@@H](C)[C@@H]2N[C@@H](COCCOC)O[C@H]([C@H]2C)[C@]1(C)O -2.3%
COc1ccc(C(=O)NCc2nnc(SCC(=O)Nc3cccc(OC)c3)o2)cc1 -0.9%
CCC(C(=O)NCc1ccccc1)n1c(Cc2cc(F)cc(F)c2)nc2ccccc21 (stereo unspecified) 2.2%
CC(C)CC(=O)Nc1ccc(Cc2ccncc2)cc1 1.5%
COc1cc(C(=O)NNC(=O)CN2C(=O)NC3(CCCC3)C2=O)cc(OC)c1OC -0.8%
COc1ccc(N(C)S(=O)(=O)c2ccc3c(c2)CC(C)N3C(=O)C2CC2)c(OC)c1 (stereo unspecified) 0.9%
CC1=C(C)CC(C(=O)NC(C)CCc2ccccc2)C(C(=O)O)C1 (stereo unspecified) -1.3%
COc1cc(NC(=S)NCc2ccco2)c(OC)cc1Cl 1.7%
CC(C)c1ccc(NC(=O)NC2CCCCC2)cc1 0.2%
CC1CCCC(NC(=O)c2cccc(N3CCCC3=O)c2)C1C (stereo unspecified) -0.6%
Cc1c[n+]([O-])ccc1[N+](=O)[O-] -0.3%
Cc1ccc(C(=O)NC2CCN(C(=O)Nc3ccc(F)cc3)CC2)cc1 -0.9%
CCOC(=O)c1c(NC(=O)C(C)Sc2c[nH]c3ccccc23)sc2c1CCC2 (stereo unspecified) 3.9%
Cc1ccn(CC(=O)NC2CCCN(Cc3ccccc3F)C2)n1 (stereo unspecified) 0.4%
CN[C@H](C(=O)NC[C@H]1O[C@@H](n2cnc3c(N)ncnc32)[C@H](O)[C@@H]1O)[C@@H](C)OCc1ccccc1 -0.1%
COc1ccc(/C=C2\CCCC3C2=NN(C(=O)c2scnc2C)C3c2ccc(OC)cc2)cc1 (stereo unspecified) -3.7%
O=C1NCCn2nc3ccccc3c21 2.9%
O=C(Nc1ccccc1)c1ccc2nsnc2c1 -1.8%
COc1ccc(OC)c(C(=O)NC2CCCc3c2cnn3-c2cc(C)cc(C)c2)c1 (stereo unspecified) 1.5%
O=C(Nc1ccc(N2C(=O)c3cccc4cccc(c34)C2=O)cc1)c1ccc(N2CCCCC2)c([N+](=O)[O-])c1 1.1%
O=C(CNC1CCCCC1)NCC1(c2ccccc2)CCCC1 -0.9%
CC(C)(C)c1ccc(S(=O)(=O)N2CCN(C(=O)c3ccc4c(c3)C(=O)N(Cc3ccncc3)C4=O)CC2)cc1 32.6%
CCOC(=O)c1cc(NC(=O)c2cccnc2)ccn1 -0.2%
CCOC(=O)N1CCC(NC(=O)CN2C(=O)COc3ccc(C(C)(C)C)cc32)CC1 -0.9%
COc1ccc(NC(=O)CSc2ccc(-c3ccco3)nn2)c(OC)c1 0.7%
CC(=O)NC(CC(=O)Nc1ccc(S(=O)(=O)N2CCOCC2)cc1)c1ccccc1 (stereo unspecified) -1.9%
C/C(=N\N=C(N)N)c1ccc(Cl)cc1 2%
Cc1nc(NCCN)c(C#N)c2c1COC(C)(C)C2 -1%
Cc1ccc(NS(=O)(=O)c2ccc(F)cc2)nc1 -0.6%
COc1cc(OC)cc(/C(N)=N/O)c1 0.6%
O=C(Nc1ccc(Cl)cc1)c1csc([C@H]2C[C@H](O)[C@@H](CO)O2)n1 -0.6%
CC(C)Cc1nnc(NC(=O)CCC(=O)Nc2ccc3cn[nH]c3c2)s1 2%
O=C(Nc1nnc(S(=O)(=O)N2CCOCC2)s1)c1cccc(Br)c1 4.6%
O=C(NCCOc1ccccc1Cl)C(=O)Nc1ccccc1 -1.3%
COc1ccc(C(=O)C2CCCN(C(=O)c3cc(C)on3)C2)cc1F (stereo unspecified) -1.4%
Cc1ccc(C(=O)NC23CC4CC(CC(C4)C2)C3)c(Cl)c1 -0.2%
O=C(NNC(=S)NC(=O)c1cn(-c2ccccc2)nc1-c1ccccc1)c1ccncc1 2.2%
CC(=O)c1c(C)oc2ccc(NS(=O)(=O)c3ccc(C(=O)O)cc3)cc12 0.1%
Clc1ccc(-c2cc(-c3ccccn3)on2)c(Cl)c1 2.1%
Cn1cnc(S(=O)(=O)N2C[C@@H](O)COC[C@@H]3O[C@H](CC(=O)NC4CCC4)CC[C@H]32)c1 -0.5%
CCn1cc(CN2CCC(C(=O)Nc3cccc(-c4cccc(Cl)c4)c3)CC2)c(C)n1 0.6%
CCc1nnc(NS(=O)(=O)c2ccc(NC(=O)c3cccc(OC(F)(F)C(F)F)c3)cc2)s1 2.9%
CC(=O)c1c(C)[nH]c(C(=O)COC(=O)CCOc2ccc(C)cc2)c1C -2.4%
Cc1cccc(NC(=S)N(CCN(C)C)C(C)c2ccco2)c1 (stereo unspecified) -2.1%
Cc1ccc(-c2ccc(=O)n(Cc3ccc(F)cc3Cl)n2)cc1 0%
CC1=NC2(CCCc3c2no[n+]3[O-])N(O)C1(C)C (stereo unspecified) 0.8%
COc1ccc(NC(=O)C(c2ccncc2)n2c(=O)c(-c3cc4ccccc4[nH]3)nc3ccccc32)cc1 (stereo unspecified) 4.2%
CCC(C)NC(=O)c1ccccc1NC(=O)c1ccccc1N(C)S(C)(=O)=O (stereo unspecified) 0.4%
CC1=NN(/C(=N\c2nnc(C)s2)Nc2ccccc2)[C@H](c2ccc(C)cc2)S1 0.1%
O=C(CSc1nc(C2CC2)nc2ccccc12)Nc1cccc(O)c1 -0.4%
COCCN(C(=O)CCC(=O)Nc1nccs1)C(C(=O)NC(C)(C)C)c1ccc(Cl)cc1 (stereo unspecified) 0.1%
CCCS(=O)(=O)NC(=O)C1(C)CCCN(C(=O)c2ccnc(Cl)c2)C1 (stereo unspecified) -0.3%
CCCCCc1c(-c2cccc(Br)c2)ncn1CCc1ccccc1OC 1.3%
COc1ccc(C)cc1-n1nnnc1SCC(=O)c1cc(C)n(Cc2ccco2)c1C -2.3%
Cc1cc(C)cc(OCC(=O)Nc2ccc(S(=O)(=O)Nc3ccccn3)cc2)c1 3.7%
Cc1nc(C)c2c(c1C(F)(F)F)-c1ccccc1C2(F)F -0.4%
O=C(c1ccc(F)cc1)c1c[nH]c(C(=O)NCc2cccnc2)c1 0.8%
Cc1ccccc1N1CC(C(=O)Nc2nnc(SCCC3OCCO3)s2)CC1=O (stereo unspecified) -2.6%
Cc1occc1-c1nnc(SCC(=O)NC2(C#N)CCCC2)n1C -0.8%
COCCOCCn1cnc2ccccc21 -0.6%
CCO/N=C(/C)c1c(O)cc(-c2ccccc2)n(-c2ccccc2)c1=O 8.8%
O=C(Nc1cccc(S(=O)(=O)NC2=NCCC2)c1)c1ccc(F)cc1F -0.6%
O=C(CN1C(=O)NC2(CCCCCCC2)C1=O)NCc1ccc(F)cc1 -0.5%
O=C(c1ccc(Br)o1)N(c1ccccn1)C1CCCCC1 8.3%
CC(C)(C)Nc1c(-c2cccs2)nc2ccccn12 0.8%
Cc1ccc(N(Cc2cc(=O)[nH]c3ccccc23)C(=O)CCl)cc1 -0.5%

inhibition, active:
Fc1ccc(N2N=C(c3cccs3)CC2c2ccco2)c(F)c1 (stereo unspecified) 57.7%
S=C(Nc1cccc(Cl)c1)Nc1ccc2c(c1)OCCO2 53.6%
CCCCCCc1cc2cc(-c3nnc(-c4ccccc4)o3)c(=O)oc2cc1O 96.2%
Cc1ccc(-c2nc(COC(=O)c3c(C)noc3C)cs2)cc1 88.5%
COc1ccccc1CNc1nc(Nc2ccccc2Cl)c2sccc2n1 74.5%
Cc1ccc(-c2noc(CCC(=O)Nc3ccccc3N3CCN(C)CC3)n2)cc1 79.9%
CCCCCCCCCCCCN1C(=O)CSC1c1cccnc1 (stereo unspecified) 62.4%
O=C(NCCc1ccc2c(c1)OCCO2)c1cc2ccccc2o1 74.2%
c1ccc2c(c1)CSc1sccc1C2=C1CCNCC1 94.3%
Cc1cc(C(=O)CSc2nc(N)cc(=O)[nH]2)c(C)n1-c1cccc(F)c1 63.2%
Cc1cc(C)c(NC(=O)C[N+](C)(C)CC(O)COc2cccc3ccccc23)c(C)c1 (stereo unspecified) 80.5%
FC(F)(F)COc1nc(N2CCCCC2)nc(N2CCNCC2)n1 78.3%
Cc1ccc(F)cc1NC(=O)Cc1nn(C)c(=O)c2ccccc12 69.1%
Cc1cc(C)c(SCCc2ccncc2)c(C)c1 90.9%
Cn1nccc1C(=O)NC1CCCc2c1cnn2-c1ccc(F)cc1F (stereo unspecified) 89.9%
Cc1onc(-c2ccccc2)c1C(=O)NNC(=S)NC(=O)c1ccc(F)cc1 90.1%
O=C1CC(c2ccccc2)=NN1c1ccc([N+](=O)[O-])cc1 91.3%
